The campaign covered roughly 400,000 compounds. About 5,500 (1.4%) were called active. Another 9% or so got no clear call; they are omitted. Many of the other results were omitted from the sample, so actives are more common in it than they were. Unmarked numbers belong to inactive results. Calls come from the whole dose curve; as a rule, active = well fitted cell-killing curve with a large enough effect; inconclusive = small, poorly fitted or top-dose-only effect, or effect the other way; inactive = flat fitted curve, though single readings scatter.

The source of these data is PubChem BioAssay AID1347075 (National Center for Advancing Translational Sciences (NCATS), 2019).
% is set by controls: 0 for no effect and ±100 for the full control effect; potency is the fitted concentration of half-maximal effect.

The test is described as follows: qHTS assay for MDR1-selective chemotherapeutics: Primary screen using the parental adenocarcinoma cell KB-3-1. Note: nearly all actives have a fitted effect of over 60% in size. The conditions noted are these: KB-3-1 viability, CellTiter-Glo ATP luminescence, 72 h; series mostly up to 46.1 µM; activity change, negative = cytotoxic: at the top concentration. Summed up: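 Screening of KB-3-1 cells (DMEM, 10% FBS, phenol-red free) ran from lowest to highest compound concentration; after 72 h at 37 °C viability was read luminescently and curves fitted.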
A general note: qHTS replaces the single test concentration by a dilution series.
Turning to `O=C(Cn1ncc(N2CCCC2)c(Br)c1=O)c1ccc(Cl)cc1`, the “activity change, negative = cytotoxic” value was -13.7%. Turning to `COc1cc(OC)cc(C(=O)N[C@H](C(=O)Nc2nc3ccccc3[nH]2)C(C)C)c1`, the Potency was 1.64 µM (active). As for `Cc1cc(C)cc(NS(=O)(=O)c2ccc(-c3cc(C)no3)s2)c1`, the Potency was 3.26 µM (active). For the molecule `NS(=O)(=O)c1ccc2nc(NC(=O)COc3ccccc3)sc2c1`, the “activity change, negative = cytotoxic” value is 2.49%. For the molecule `COc1ccc(NS(=O)(=O)c2ccc(NC(C)=O)cc2)cc1OC`, the Potency is 14.6 µM (active). For the molecule `COc1cccc(-c2cc(NC(C)=O)c3ncc(-c4cccc(C(C)=O)c4)n3c2)c1`, the “activity change, negative = cytotoxic” value was 0%. With `COc1cc(NC(=O)CN2CCN(S(=O)(=O)c3ccc(Br)cc3)CC2)cc(OC)c1`, the “activity change, negative = cytotoxic” value was 12.6%. On to `O=C(NC1=CC(=O)c2ccccc2C1=O)c1ccccc1`, for which the Potency is 16.4 µM (active). As to `Cn1ccc(=NC=C(C#N)C#N)c2ccccc21`, the “activity change, negative = cytotoxic” value is -7.89%. With `COc1ccc(-c2cc(NC(C)=O)c3ncc(-c4cc(OC)c(OC)c(OC)c4)n3c2)cn1`, the Potency is 5.8 µM (active).

In the case of `COc1ccc(CCNS(=O)(=O)c2ccc(C(=O)NCc3ccco3)cc2)cc1OC`, the “activity change, negative = cytotoxic” value is 0.297%. On the same count and under the same terms, with `COc1ccc(-n2nnc(-c3nsc(NC(=O)c4ccc(C)c(C)c4)n3)c2C)cc1Cl` the figure was 1.71%.

On to `COc1ccc(Cl)cc1NC(=O)CSc1nc2ccccc2c2nc(-c3ccccc3)nn12`, for which the “activity change, negative = cytotoxic” value was 3.72%. Same read-out and setting: then `COc1ccc(NC(=O)CCN2CCN(CCO)CC2)cc1`, with 10.1%; and `Cc1ccc(-c2noc(CSc3nnc(-c4ccc(Cl)cc4)n3C)n2)cc1`, with -14.8%. Turning to `CCN1CCC(N(Cc2ccc(F)cc2)C(=O)Nc2cc(C)ccc2C)CC1`, the “activity change, negative = cytotoxic” value is -5.29%. The same measure, in the same setting: then `COc1ccc(-c2nnc(SCC(=O)Nc3ccccc3C)o2)cc1OC`, with -8.33%. Same read-out and setting: then `COc1ccc(-c2nc(=N)sn2-c2ccccc2)cc1`, with -25.8%; and `Cc1ccc(Cn2c(C)c3cnn(CC(=O)NCc4ccccn4)c(=O)c3c2C)cc1`, with -23.7%; and `CC1=C(C(=O)OCc2ccc(C)cc2)C(c2c(Cl)cccc2Cl)CC(=O)N1` (stereo unspecified), with 1.29%. With `Cc1noc(C)c1S(=O)(=O)N(CC(=O)Nc1ccc2c(c1)OCCO2)c1ccc(C(C)C)cc1`, the “activity change, negative = cytotoxic” value was -18.5%.

For `Cc1ccc(Cc2nc3ccccc3nc2SCC(=O)Nc2cccc(C(F)(F)F)c2)cc1`, the “activity change, negative = cytotoxic” value was -20.9%. With `O=C1C=C(c2ccnc3cc(Cl)ccc23)C[C@@H](c2ccc3c(c2)OCO3)C1`, the Potency was 23.1 µM (active). On to `CCN(CC)S(=O)(=O)c1nnc(NC(=O)COc2ccccc2Cl)s1`, for which the “activity change, negative = cytotoxic” value is 11.8%. On the same count and under the same terms, then `CSc1ccccc1NC(=O)c1cc(Cl)sc1Cl`, with 5.25%. Turning to `NC(=O)C1CCN(c2cc(-c3ccc4c(c3)OCCCO4)ncn2)CC1`, the “activity change, negative = cytotoxic” value was 0%. The same measure, in the same setting: then `CCC(CC)C(=O)N1CCc2cc(OC)c(OC)cc2C1COc1ccc(F)cc1` (stereo unspecified), with 15.8%. In the case of `N#Cc1nc(NCc2ccc(Cl)c(Cl)c2)c2ncn(CCCO)c2n1`, the “activity change, negative = cytotoxic” value was 0%. On to `Cc1ccc(C)c(N2CCN(C(=O)CN3C(=O)COc4ccc(S(=O)(=O)N5CCCCCC5)cc43)CC2)c1`, for which the “activity change, negative = cytotoxic” value is -28%. The same measure, in the same setting: with `CCOc1ccc(CNC(=O)c2cccc(Nc3nc4ccccc4n4nnnc34)c2)cc1OC` the figure was -1.42%. As for `Cc1ccc(CN2CCC(CNC(=O)c3cnn(-c4ccc(C)cc4)c3C3CCN(C(=O)OC(C)(C)C)CC3)CC2)cc1`, the Potency was 16.4 µM (active). Regarding `COc1cc(CNC(=O)c2cc3n(n2)CCCN(Cc2cccc(F)c2)C3=O)cc(OC)c1OC`, the “activity change, negative = cytotoxic” value is -22.8%. Still for that read-out and setting: with `CC(=O)c1ccc(NC(=O)COc2ccccc2-c2nc(-c3ccccc3)no2)cc1` the figure was 17.8%; with `COc1ccc(C(=O)c2oc3ccccc3c2NC(=O)COc2cccc(C)c2)cc1`, 4.39%; with `COc1ccc(NC(=O)c2ccco2)cc1NC(=O)COc1ccc(C)c(C)c1`, -10.5%. In the case of `COc1ccccc1C(=O)NCCn1cc(SCc2ccccc2Cl)c2ccccc21`, the “activity change, negative = cytotoxic” value was -13.7%. On the same count and under the same terms, then `Cc1cccc(Nc2nc(C)nc(N)c2S(=O)(=O)c2ccccc2)c1`, with 3.43%; and `Cc1nc2c(-c3ccccc3)c(C)nn2c(C)c1CCC(=O)NCCc1ccccc1`, with 6.79%. For the molecule `O=C(NCc1ccc2c(c1)OCO2)c1cc([N+](=O)[O-])ccc1N1CCOCC1`, the Potency is 5.17 µM (active). `COc1cc(NC(=O)c2nn(-c3ccc(C)cc3)c(=O)c3c2c2ccccc2n3C)cc(OC)c1OC`: the “activity change, negative = cytotoxic” value is 5.86%. Same read-out and setting: with `Cc1ccc(OCC(=O)Nc2ccc(Cl)c(-c3nc4ccccc4[nH]3)c2)cc1C` the figure was 0.112%.

On to `CC(=O)c1cccc(NC(=O)c2nc(-c3ccccc3)n(-c3cccc(C)c3)n2)c1`, for which the “activity change, negative = cytotoxic” value was -5.19%. The same measure, in the same setting: with `Cc1ccc(CNS(=O)(=O)c2ccc(C(=O)N(C)C)s2)cc1` the figure was -1.95%; with `CC(C)C(=O)Nc1cccc(NC(=O)c2ccc([N+](=O)[O-])cc2Cl)c1`, 1.16%; with `Cc1ccc(C2CCN(C(=S)Nc3cccc(Cl)c3)C2)cc1` (stereo unspecified), 3.93%.

Take `COc1cc(OC)c2c(-c3cccc(-c4cccc(N)c4)c3)cc(=O)oc2c1`: the Potency is 4.11 µM (active). Take `COc1ccc(-n2c(SCC(=O)Nc3ccc(Cl)c(C)c3)nc3n[nH]c(C)c3c2=N)cc1`: the “activity change, negative = cytotoxic” value was -0.218%. The same measure, in the same setting: with `CC1CN(S(=O)(=O)c2ccc(C(=O)Nc3sccc3C(N)=O)cc2)CC(C)O1` (stereo unspecified) the figure was -4.42%. On to `COc1ccc(-c2noc(CCC(=O)N(C)c3ccccc3C)n2)cc1`, for which the “activity change, negative = cytotoxic” value was 4.45%. Turning to `O=C(N/N=C/c1ccc(Cl)c(Cl)c1)c1ccc2nc[nH]c2c1`, the Potency is 18.4 µM (active). As to `CN(CCC#N)c1ccc(C=O)cc1`, the “activity change, negative = cytotoxic” value is 0%.
